Source: PubChem BioAssay (National Center for Advancing Translational Sciences (NCATS))
In the library only some 12% were active in any assay of this set; here they are far more common.
G9a block = G9a (human) methyltransferase inhibition. G9a H3K9 monomethylation, AlphaScreen, 2 h. Potency, µM (series often up to 102 µM), hits mostly inhibitors. Q96KQ7. 8.8% of 350,000 active; also: nearly all actives have a fitted effect of over 75% in size
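AlphaScreen read-out: biotin-H3K9 peptide (500 nM) methylation by 20 nM enzyme with 20 uM SAM, 2 h at room temperature after 15 min compound preincubation; anti-monomethyl H3K9 antibody plus donor/acceptor beads, 10 min dark.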
BAZ2B block = inhibitors of human BAZ2B bromodomain; Q9UIF8; AlphaScreen BAZ2B-H3K14Ac peptide displacement; 4.4% of 360,000 active; Potency, µM (highest dose often 114 µM), usual class: inhibitors; AID 504333; also: nearly all actives have a fitted effect of over 60% in size
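Complex of BAZ2B and biotin-H3K14Ac (50 nM apiece) forms over 30 min at RT, then faces library compounds up to 110 uM for another 30 min; AlphaScreen beads added, 20 min dark incubation, luminescence read.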
JMJD2A Tudor = blocks the human JMJD2A Tudor domain | O75164 | AlphaScreen JMJD2A-Tudor / H3K4me3 peptide binding | Potency, µM (series often up to 114 µM), hits mostly inhibitors | 4.4% of 390,000 active | AID 504339; also: nearly all actives have a fitted effect of over 50% in size
Sfp inh = blocks B. subtilis Sfp PPTase activity; Potency, µM, usual class: inhibitors; AID 1490; Biochemical Sfp PPTase activity, qHTS; Q9F4F7; 3.5% of 310,000 active;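 also: the enzyme is Sfp with the accession as filed and its product quenches rhodamine fluorescence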
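Buffer: 50 mM Hepes-Na pH 7.6, 10 mM MgCl2, 0.01% Nonidet P-40, 0.01% BSA. Enzyme 15 nM, pre-exposed to compound 15 min; substrates then added and fluorescence change tracked over 30 min.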
L3MBTL1 inh = inhibitors of human L3MBTL1 | AlphaScreen L3MBTL1–H3K9me1 peptide binding | Potency, µM (highest dose often 57.1 µM), usual class: inhibitors | 0.66% of 230,000 active | AID 485360; also: nearly all actives have a fitted effect of over 60% in size
Target sequence (Q9Y468 whole entry, looked up): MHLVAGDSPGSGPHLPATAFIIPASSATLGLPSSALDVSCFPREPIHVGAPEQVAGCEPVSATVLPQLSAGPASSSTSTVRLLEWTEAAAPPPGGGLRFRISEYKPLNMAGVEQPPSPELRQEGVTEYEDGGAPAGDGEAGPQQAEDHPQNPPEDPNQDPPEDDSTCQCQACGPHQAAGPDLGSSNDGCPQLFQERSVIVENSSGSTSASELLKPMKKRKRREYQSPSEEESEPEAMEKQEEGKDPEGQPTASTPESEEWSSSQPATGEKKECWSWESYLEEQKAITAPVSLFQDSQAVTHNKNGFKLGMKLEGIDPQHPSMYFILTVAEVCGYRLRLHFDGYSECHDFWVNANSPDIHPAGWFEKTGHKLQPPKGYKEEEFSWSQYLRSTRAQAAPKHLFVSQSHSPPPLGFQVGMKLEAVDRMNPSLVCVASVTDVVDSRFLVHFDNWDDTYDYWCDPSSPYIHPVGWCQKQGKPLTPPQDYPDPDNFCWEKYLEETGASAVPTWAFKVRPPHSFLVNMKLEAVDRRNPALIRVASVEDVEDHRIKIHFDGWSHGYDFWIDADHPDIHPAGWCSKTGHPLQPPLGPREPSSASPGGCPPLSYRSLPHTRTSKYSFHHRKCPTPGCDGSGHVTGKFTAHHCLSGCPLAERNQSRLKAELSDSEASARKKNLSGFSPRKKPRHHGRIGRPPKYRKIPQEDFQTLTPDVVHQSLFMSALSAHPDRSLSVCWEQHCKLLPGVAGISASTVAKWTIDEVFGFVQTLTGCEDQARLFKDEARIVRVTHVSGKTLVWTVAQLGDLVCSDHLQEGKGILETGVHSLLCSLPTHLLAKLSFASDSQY
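Read-out is AlphaScreen signal from streptavidin donor and nickel chelate acceptor beads (10 ug/mL final each) bridging L3MBTL1 (50 nM) and biotinylated K9-monomethylated H3(1-15) peptide (75 nM), after 30 min compound exposure at room temperature.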
HP1b binding inh = blocks HP1-beta chromodomain binding to methylated histone tails. P83916. AlphaScreen HP1-beta / biotin-H3K9me3 peptide binding. Potency, µM (doses to about 114 µM), actives largely listed as inhibitors. 0.56% of 390,000 active; also: nearly all actives have a fitted effect of over 70% in size
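Compound inhibition of the preformed complex between 50 nM HP1-beta and 50 nM biotinylated H3K9me3 peptide was read by AlphaScreen. Buffer was PBS pH 7.4 with 0.01% Tween-20. Incubations ran 30 min at room temperature, with 10 ug/mL donor/acceptor beads.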
Of the large screens only hits and unclear results are named; the others gave an inactive call. Calls follow the shape of the dose curve; as a rule, active = well fitted curve in the direction sought with a large enough effect; inconclusive = small, poorly fitted or top-dose-only effect, or another doubt; inactive = no such curve, though single readings can be large; an effect the other way counts as inactive or inconclusive.

COc1ccc(-n2nc(C(=O)N3CCN(c4cccc(C)c4C)CC3)c3c4ccccc4n(C)c3c2=O)cc1Cl	none (no result: BAZ2B block, Sfp inh, L3MBTL1 inh)
O=C1Nc2ccccc2C1=Nc1ccc(S(=O)(=O)Nc2nccs2)cc1	G9a block inconclusive, JMJD2A Tudor 56µM
N/N=C(\Cc1cscn1)c1ccc(O)cc1O	G9a block 10µM
Cc1ccc(NC(=O)c2nc(S(=O)(=O)Cc3ccccc3C)ncc2Cl)cc1C	G9a block 45µM, JMJD2A Tudor 13µM (no result: L3MBTL1 inh)
CC1=C(c2ccc(C(C)C)cc2)S(=O)(=O)N=C1N1CCN(C(=O)c2ccco2)CC1	JMJD2A Tudor 45µM (no result: L3MBTL1 inh)
Cc1ccc(S(=O)(=O)N2CCN(C(=O)COC(=O)c3ccc(Br)o3)CC2)c(C)c1	none (no result: Sfp inh)
C=C(C)[C@@H]1CC=C(CN2CCN(Cc3ccccc3)CC2)CC1	G9a block 50µM, BAZ2B block inconclusive, JMJD2A Tudor inconclusive (no result: L3MBTL1 inh)
CCOc1cc(N2CCOCC2)c(OCC)cc1NC(=O)COc1cccc(CC)c1	G9a block inconclusive, BAZ2B block inconclusive, JMJD2A Tudor inconclusive (no result: Sfp inh)
Fc1ccc(Cn2nnnc2C(c2ccc(Cl)cc2)N2CCSCC2)cc1 (stereo not given)	G9a block 50µM, JMJD2A Tudor 56µM
C=CCOc1ccc2ccccc2c1CNn1cn[nH]c1=S	JMJD2A Tudor inconclusive (no result: G9a block)
Cc1ccccc1-c1nc(S(=O)(=O)c2ccc(Br)cc2)c(NCc2cccnc2)o1	none (no result: L3MBTL1 inh)
Cc1ccc(N2C(=O)CCSC23C(=O)N(Cc2ccccc2)c2ccccc23)cc1F (stereo not given)	G9a block inconclusive, JMJD2A Tudor inconclusive (no result: Sfp inh, L3MBTL1 inh)
CCCCOc1ccc(NC(=O)CCSc2nccn2C)cc1	G9a block 11µM, BAZ2B block inconclusive, JMJD2A Tudor 3.2µM
C/C(CCc1oc2c(Br)cc(Br)cc2c1-c1ccc(C)o1)=N\O	G9a block inconclusive, BAZ2B block inconclusive, JMJD2A Tudor inconclusive, Sfp inh 22µM
COc1cccc(-n2c(-c3ccc(C)cc3)cc3c2CC(C)(C)CC3=O)c1	G9a block inconclusive, BAZ2B block 11µM, JMJD2A Tudor inconclusive (no result: Sfp inh, L3MBTL1 inh)
CN1CCN(c2ccc(Cl)cc2NC(=O)CN2C(=O)NC(C)(c3ccccc3)C2=O)CC1 (stereo not given)	G9a block 44.7µM (no result: Sfp inh)
Cc1ccc(Cl)cc1NC(=O)Nc1cccc(OCc2cc(=O)n3ccccc3n2)c1	none (no result: Sfp inh, L3MBTL1 inh)
CC(C)c1ccccc1NC(=O)CCc1nc2ccccc2s1	G9a block 20µM, Sfp inh inconclusive
Cc1ccccc1C(=O)OCc1cc(=O)n2nc(C3CCCCC3)sc2n1	none (no result: Sfp inh, L3MBTL1 inh)
COC(=O)c1sccc1S(=O)(=O)N(CC(=O)Nc1ccccc1F)c1ccccc1	none (no result: Sfp inh, L3MBTL1 inh)
Cc1ccc(SCC(=O)Nc2ccc(S(=O)(=O)Nc3ncccn3)cc2)cc1	G9a block 45µM
O=C(c1cccc(F)c1)N1CCN(CC2CC3C=CC2C3)CC1 (stereo not given)	G9a block 10µM, BAZ2B block 50µM, JMJD2A Tudor 5.6µM, HP1b binding inh inconclusive
O=S(=O)(NC1CC1)c1ccc(S(=O)(=O)N(Cc2ccccn2)C2CC2)cc1	G9a block 70.8µM (no result: L3MBTL1 inh)
COc1cccc(Cn2c(NCc3ccc(C)cc3)nc3c2c(=O)n(C)c(=O)n3C)c1	none (no result: Sfp inh, L3MBTL1 inh)
CCCCN(CC)c1nc(C)nc2c1c(C)c(C)n2-c1c(C)cc(C)cc1C	none (no result: G9a block, BAZ2B block, JMJD2A Tudor, L3MBTL1 inh, HP1b binding inh)
Cc1n[nH]c(C)c1S(=O)(=O)N(CC(=O)NCc1ccccc1Cl)c1ccc(C(C)C)cc1	none (no result: BAZ2B block, Sfp inh, L3MBTL1 inh)
O=C(OCC#CCSc1nnc(-c2cccc3ccccc23)o1)c1ccc(F)c(F)c1	none (no result: G9a block, BAZ2B block, Sfp inh, L3MBTL1 inh, HP1b binding inh)
CC(C)c1ccc(/C=C2\CC/C(=C\C=N\N(C)C)C2=O)cc1	G9a block inconclusive, BAZ2B block 56.2µM, JMJD2A Tudor inconclusive, Sfp inh 79.4µM (no result: L3MBTL1 inh)
CCCC(=O)Nc1nnc(SCC(=O)N2CCCCC2)s1	G9a block 18µM, JMJD2A Tudor 71µM, HP1b binding inh inconclusive (no result: L3MBTL1 inh)
COc1ccccc1NC(=O)CN1C(=O)CC(c2ccc(C)c(C)c2)=Nc2ccccc21	JMJD2A Tudor inconclusive (no result: Sfp inh, L3MBTL1 inh)
CCOC(=O)c1c(C)oc2c1c(C=NCCC(=O)O)c(O)c1ccccc12	G9a block 50µM, BAZ2B block inconclusive
C=CC[n+]1c(-c2ccc(OC)c(OC)c2)csc1NNC(=O)Nc1ccccc1	G9a block inconclusive, BAZ2B block 32µM, JMJD2A Tudor inconclusive, HP1b binding inh inconclusive
